The results in this text go back to the supplement of paper PMC10849652.

About 7,900 targets were measured; listed, in parts, are those with a hit and a random draw of the rest. About 0.6% of all pairs of compound and target were hits.

UniProt Q16643, sequence (Q16643 whole entry, looked up): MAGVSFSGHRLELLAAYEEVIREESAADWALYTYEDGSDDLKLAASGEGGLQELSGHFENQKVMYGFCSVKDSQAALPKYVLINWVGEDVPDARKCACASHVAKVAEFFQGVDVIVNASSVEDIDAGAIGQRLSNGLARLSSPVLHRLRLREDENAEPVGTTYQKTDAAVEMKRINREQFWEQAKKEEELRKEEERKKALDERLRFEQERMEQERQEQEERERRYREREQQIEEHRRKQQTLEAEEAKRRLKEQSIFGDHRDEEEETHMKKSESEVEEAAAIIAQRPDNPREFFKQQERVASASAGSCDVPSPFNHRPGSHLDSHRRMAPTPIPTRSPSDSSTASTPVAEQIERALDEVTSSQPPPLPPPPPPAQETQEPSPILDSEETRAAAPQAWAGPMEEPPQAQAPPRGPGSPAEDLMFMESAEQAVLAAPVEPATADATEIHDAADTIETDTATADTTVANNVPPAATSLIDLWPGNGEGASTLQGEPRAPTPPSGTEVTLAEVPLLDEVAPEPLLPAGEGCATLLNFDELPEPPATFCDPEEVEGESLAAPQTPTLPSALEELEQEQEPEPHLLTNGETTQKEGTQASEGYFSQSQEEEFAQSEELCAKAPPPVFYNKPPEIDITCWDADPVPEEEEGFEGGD
UniProt P50570, sequence (P50570 whole entry, looked up): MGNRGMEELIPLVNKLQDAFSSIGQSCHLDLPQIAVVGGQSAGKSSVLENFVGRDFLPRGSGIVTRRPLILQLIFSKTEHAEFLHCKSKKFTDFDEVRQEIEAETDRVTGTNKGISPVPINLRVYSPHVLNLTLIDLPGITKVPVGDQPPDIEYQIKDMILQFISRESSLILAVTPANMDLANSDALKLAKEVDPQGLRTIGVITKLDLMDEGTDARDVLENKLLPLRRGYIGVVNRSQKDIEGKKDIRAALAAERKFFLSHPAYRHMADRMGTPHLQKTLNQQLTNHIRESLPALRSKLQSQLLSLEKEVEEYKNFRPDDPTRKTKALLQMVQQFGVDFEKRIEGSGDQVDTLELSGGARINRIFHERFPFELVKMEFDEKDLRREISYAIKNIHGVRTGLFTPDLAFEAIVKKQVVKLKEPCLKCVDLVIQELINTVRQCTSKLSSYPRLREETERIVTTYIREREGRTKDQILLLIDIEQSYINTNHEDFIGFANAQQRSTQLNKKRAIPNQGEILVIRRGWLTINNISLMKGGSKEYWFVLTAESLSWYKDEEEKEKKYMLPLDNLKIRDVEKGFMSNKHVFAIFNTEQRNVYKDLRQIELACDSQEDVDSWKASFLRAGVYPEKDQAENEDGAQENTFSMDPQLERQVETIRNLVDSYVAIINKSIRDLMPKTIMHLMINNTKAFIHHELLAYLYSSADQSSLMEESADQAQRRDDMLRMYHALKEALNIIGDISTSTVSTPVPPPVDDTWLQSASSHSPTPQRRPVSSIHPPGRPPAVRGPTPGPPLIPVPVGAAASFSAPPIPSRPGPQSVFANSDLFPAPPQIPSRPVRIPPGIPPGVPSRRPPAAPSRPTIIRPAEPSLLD
UniProt P32519, sequence (P32519 whole entry, looked up): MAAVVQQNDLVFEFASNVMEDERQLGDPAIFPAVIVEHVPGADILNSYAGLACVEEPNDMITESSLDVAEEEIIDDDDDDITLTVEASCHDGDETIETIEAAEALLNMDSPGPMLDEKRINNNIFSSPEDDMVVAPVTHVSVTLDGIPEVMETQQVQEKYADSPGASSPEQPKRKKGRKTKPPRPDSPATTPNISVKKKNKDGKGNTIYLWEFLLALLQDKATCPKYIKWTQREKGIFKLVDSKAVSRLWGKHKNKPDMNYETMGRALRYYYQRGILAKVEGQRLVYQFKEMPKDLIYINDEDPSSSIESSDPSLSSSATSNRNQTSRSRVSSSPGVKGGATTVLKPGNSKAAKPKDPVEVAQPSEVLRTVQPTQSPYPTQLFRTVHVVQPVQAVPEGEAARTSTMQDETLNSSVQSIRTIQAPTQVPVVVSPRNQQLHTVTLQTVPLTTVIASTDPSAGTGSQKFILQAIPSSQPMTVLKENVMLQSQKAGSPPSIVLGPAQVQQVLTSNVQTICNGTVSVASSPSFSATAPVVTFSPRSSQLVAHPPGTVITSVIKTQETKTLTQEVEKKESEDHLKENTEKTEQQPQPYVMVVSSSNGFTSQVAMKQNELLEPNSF
UniProt Q8N8J7, sequence (Q8N8J7 whole entry, looked up): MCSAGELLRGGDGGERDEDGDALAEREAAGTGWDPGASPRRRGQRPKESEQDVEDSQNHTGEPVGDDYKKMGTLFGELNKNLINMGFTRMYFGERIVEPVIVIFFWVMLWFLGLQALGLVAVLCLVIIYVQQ
UniProt P60842, sequence (P60842 whole entry, looked up): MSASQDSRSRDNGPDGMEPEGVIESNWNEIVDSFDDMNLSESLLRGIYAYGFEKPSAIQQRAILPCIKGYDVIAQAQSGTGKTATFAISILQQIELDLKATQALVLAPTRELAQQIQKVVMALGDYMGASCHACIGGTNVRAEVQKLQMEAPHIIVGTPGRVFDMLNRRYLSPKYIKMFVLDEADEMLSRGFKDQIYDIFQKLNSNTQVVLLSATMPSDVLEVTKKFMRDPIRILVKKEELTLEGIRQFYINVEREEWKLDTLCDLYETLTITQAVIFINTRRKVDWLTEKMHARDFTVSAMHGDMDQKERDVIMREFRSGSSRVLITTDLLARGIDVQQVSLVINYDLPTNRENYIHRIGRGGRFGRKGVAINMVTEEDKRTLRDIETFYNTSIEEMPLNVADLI
UniProt P41091, sequence (P41091 whole entry, looked up): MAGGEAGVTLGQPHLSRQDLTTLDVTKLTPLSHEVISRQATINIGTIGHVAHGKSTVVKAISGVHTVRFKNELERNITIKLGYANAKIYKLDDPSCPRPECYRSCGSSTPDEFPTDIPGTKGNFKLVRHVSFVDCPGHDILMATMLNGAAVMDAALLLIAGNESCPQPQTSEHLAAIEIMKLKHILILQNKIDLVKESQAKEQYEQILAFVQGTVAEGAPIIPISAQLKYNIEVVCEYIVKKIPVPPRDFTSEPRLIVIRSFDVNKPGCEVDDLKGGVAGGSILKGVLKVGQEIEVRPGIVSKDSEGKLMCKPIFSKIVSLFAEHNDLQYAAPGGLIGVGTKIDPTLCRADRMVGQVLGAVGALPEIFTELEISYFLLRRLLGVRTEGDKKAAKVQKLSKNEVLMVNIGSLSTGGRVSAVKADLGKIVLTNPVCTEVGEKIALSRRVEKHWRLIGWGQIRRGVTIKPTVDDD
UniProt Q96G46, sequence (Q96G46 whole entry, looked up): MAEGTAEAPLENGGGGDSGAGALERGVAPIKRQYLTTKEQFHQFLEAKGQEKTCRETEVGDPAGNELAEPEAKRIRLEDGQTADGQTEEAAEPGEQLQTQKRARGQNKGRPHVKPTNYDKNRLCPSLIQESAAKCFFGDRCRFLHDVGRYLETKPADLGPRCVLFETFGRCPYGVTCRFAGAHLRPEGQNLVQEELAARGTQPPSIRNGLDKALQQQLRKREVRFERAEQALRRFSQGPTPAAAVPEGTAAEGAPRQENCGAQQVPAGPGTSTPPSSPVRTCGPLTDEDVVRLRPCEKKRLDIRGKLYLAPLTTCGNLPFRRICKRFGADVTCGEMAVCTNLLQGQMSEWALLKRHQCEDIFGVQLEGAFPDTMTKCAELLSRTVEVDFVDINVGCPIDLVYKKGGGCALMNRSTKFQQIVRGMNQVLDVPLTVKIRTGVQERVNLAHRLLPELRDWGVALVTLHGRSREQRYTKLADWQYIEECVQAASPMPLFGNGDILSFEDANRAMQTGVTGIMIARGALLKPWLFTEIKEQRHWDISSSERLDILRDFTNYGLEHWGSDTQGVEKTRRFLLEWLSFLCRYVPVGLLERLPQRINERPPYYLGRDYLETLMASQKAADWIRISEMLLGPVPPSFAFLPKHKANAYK
UniProt Q96GQ7, sequence (Q96GQ7 whole entry, looked up): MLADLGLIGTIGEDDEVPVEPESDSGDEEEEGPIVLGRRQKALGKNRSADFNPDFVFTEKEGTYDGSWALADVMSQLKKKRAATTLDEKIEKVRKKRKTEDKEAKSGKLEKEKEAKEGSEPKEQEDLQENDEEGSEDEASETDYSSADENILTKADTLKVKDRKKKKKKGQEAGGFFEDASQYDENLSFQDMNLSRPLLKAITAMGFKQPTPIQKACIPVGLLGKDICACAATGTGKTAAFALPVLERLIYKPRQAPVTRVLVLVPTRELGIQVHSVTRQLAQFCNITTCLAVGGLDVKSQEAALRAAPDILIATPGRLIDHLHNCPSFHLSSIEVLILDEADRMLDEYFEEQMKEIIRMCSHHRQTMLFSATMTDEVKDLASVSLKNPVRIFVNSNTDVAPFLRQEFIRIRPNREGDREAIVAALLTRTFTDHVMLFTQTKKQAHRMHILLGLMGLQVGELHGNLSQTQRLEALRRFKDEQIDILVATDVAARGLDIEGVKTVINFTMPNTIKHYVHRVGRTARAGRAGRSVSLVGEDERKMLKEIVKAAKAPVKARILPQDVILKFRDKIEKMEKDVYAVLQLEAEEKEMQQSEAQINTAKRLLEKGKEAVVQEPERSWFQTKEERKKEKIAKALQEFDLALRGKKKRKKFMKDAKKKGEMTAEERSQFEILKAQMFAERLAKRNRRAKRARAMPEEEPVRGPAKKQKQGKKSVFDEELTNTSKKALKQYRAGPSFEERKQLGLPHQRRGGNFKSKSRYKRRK
UniProt O75822, sequence (O75822 whole entry, looked up): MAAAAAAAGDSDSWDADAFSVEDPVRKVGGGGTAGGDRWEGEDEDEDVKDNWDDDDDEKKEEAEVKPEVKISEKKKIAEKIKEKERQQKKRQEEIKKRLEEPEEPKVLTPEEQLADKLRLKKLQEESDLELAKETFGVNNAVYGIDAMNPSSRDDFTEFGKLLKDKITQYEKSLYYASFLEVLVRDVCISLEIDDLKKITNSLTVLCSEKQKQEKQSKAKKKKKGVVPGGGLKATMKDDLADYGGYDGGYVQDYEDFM

Compound in one assay: CC(C)N(C[C@H]1O[C@@H](n2cnc3c(N)ncnc32)[C@H](O)[C@@H]1O)[C@H]1C[C@@H](CCc2nc3cc(C(C)(C)C)ccc3[nH]2)C1 [pinometostat]
The assay is described as follows: log2 fold change, soluble protein after heating vs DMSO (PISA); higher = thermal stabilisation; K562 cells, 10 uM, 30 min; active = over 0.2 and 3.5 SD of the protein, either way, in both replicates (recomputed). In short, it runs like this:
(§1)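 Aliquots of K562 cells (2×10^6 cells/mL) treated with 10 μM compound for 30 min were heated for 3 min over 48°C-58°C. After pooling and extraction in PBS with 0.5% NP-40 at 4°C, soluble protein from a 21,000xg, 90 min spin was quantified by TMTpro 16plex LC-MS/MS with channel sums equalised. Thermal stability is expressed against control samples, from duplicates, as a log2 fold change.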
In the case of DUS3L (UniProt Q96G46), the log2 fold change was -0.022 (inactive).
Same read-out and setting: next, EIF2S3 (UniProt P41091): 0.077 (inactive).
On to DDX27 (UniProt Q96GQ7), for which the log2 fold change is 0.311 (inactive).
The same measure, in the same setting: for EED, A0A5F9ZI63 the value was 0.052 (inactive).
On to ELF1 (UniProt P32519), for which the log2 fold change is 0.053 (inactive).
Regarding EZH2 isoform 2 (UniProt Q15910), the log2 fold change was 0.068 (inactive).
Still for that read-out and setting: for DNM2 (UniProt P50570) the value was -0.014 (inactive); for EXOSC10 (UniProt Q01780), 0.059 (inactive); for FAM117B (UniProt Q6P1L5), -0.175 (inactive).
Still for that read-out and setting: for DBN1 isoform 3 (UniProt Q16643) the value was -0.005 (inactive); for EIF4A1 (UniProt P60842), 0.016 (inactive).
On the same count and under the same terms, for FAM241A (UniProt Q8N8J7) the value was -0.029 (inactive).

Compound in another assay: CC1=C(C(CC(=O)N1)C2=CC=C(C=C2)C(F)(F)F)C(=O)NC3=C(C=C4C(=C3)C=NN4)F
The description is as above. A digest of the protocol:
as §1
As for EIF2AK3 (UniProt Q9NZJ5), the log2 fold change is -0.106 (inactive).
The same measure, in the same setting: next, DCUN1D1 (UniProt Q96GG9): 0.014 (inactive); EIF3J isoform 2 (UniProt O75822): 0.046 (inactive).
Consider DCAF10 (UniProt Q5QP82), for which the log2 fold change is 0.061 (inactive).
On the same count and under the same terms, for DENND10 (UniProt Q8TCE6) the value was 0.059 (inactive); for FAM3A (UniProt P98173), 0.018 (inactive).
With ELOVL5 isoform 2 (UniProt Q9NYP7), the log2 fold change was -0.027 (inactive).
Still for that read-out and setting: next, DEGS1 (UniProt O15121): -0.118 (inactive); DHCR7 (UniProt Q9UBM7): 0.037 (inactive); EIF4G3 isoform 3 (UniProt O43432): -0.227 (inactive).
The same measure, in the same setting: for EIF3J (UniProt O75822) the value was -0.019 (inactive).
Still for that read-out and setting: next, E2F4 (UniProt Q16254): 0 (inactive).
Turning to DOHH (UniProt Q9BU89), the log2 fold change is 0.02 (inactive).
The same measure, in the same setting: for ERLIN2 (UniProt O94905) the value was 0.021 (inactive); for DPYSL2 (UniProt Q16555), -0.007 (inactive); for ELAC1 (UniProt Q9H777), -0.01 (inactive).
For EEF1A1 (UniProt P68104), the log2 fold change was 0.01 (inactive).
On to EHBP1L1 (UniProt Q8N3D4), for which the log2 fold change is -0.049 (inactive).
Same read-out and setting: next, EXOC8 (UniProt Q8IYI6): 0.026 (inactive); DTWD1 (UniProt Q8N5C7): -0.109 (inactive).
Take DOLPP1 (UniProt Q86YN1): the log2 fold change is 0.016 (inactive).
On to ERCC6 (UniProt Q03468), for which the log2 fold change was 0.157 (inactive).
Same read-out and setting: next, CUX1 isoform 3 (UniProt P39880): 0.015 (inactive); DUS3L (UniProt Q96G46): -0.001 (inactive); EIF2S3 (UniProt P41091): 0.005 (inactive).
The same measure, in the same setting: next, EGR1 (UniProt P18146): 0.188 (inactive).
Still for that read-out and setting: next, DDX27 (UniProt Q96GQ7): -0.344 (inactive); EED, A0A5F9ZI63: -0.001 (inactive); ELF1 (UniProt P32519): -0.22 (inactive).
On to DNM2 (UniProt P50570), for which the log2 fold change is -0.012 (inactive).
As for DBN1 isoform 3 (UniProt Q16643), the log2 fold change is 0.05 (inactive).
On the same count and under the same terms, for EIF4A1 (UniProt P60842) the value was -0.011 (inactive); for FAM241A (UniProt Q8N8J7), 0.059 (inactive).
